This is an account of results in PubChem BioAssay.

Calls of active or inactive are those of the source. Unless noted, the rule behind the calls is not given here.

The nature of experiment [1]: anti-His antibody binders, primary screen, artefact control for SMM control protein annotation, biochemical, small-molecule microarray, 635 nm fluorescence (AID 1128).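 Note: score merges feature fluorescence with signal-to-noise for each printed compound spot.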 Conditions: anti-His Alexa647 antibody binding, higher = more signal.
Experiment [2] relates to Human papillomavirus type 1a E7 protein (residues 1-88). Put plainly: HPV1a E7 small-molecule binders, primary screen, biochemical, small-molecule microarray, residues 1-88, 635 nm (AID 1129). Conditions: small-molecule microarray binding, fluorescence 635 nm; higher = more signal.
The target in experiment [3] is Focal adhesion kinase 1 (Homo sapiens) (UniProt Q05397). Put plainly: small-molecule microarray binders of FAK, primary screen, biochemical, 635/667 nm fluorescence, BSA, DTT (AID 1130).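 Note: composite of spot emission at 667 nm and signal to noise over triplicate slides.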 Particulars: PTK2 binding, 635 nm fluorescence, higher = more signal.
Experiment [4] relates to Fibrinogen (Alexa647-labelled). In words: fibrinogen binders on compound microarrays, profiling panel, artefact control for SMM control-protein annotation, biochemical, small-molecule microarray, 635/667 nm fluorescence (AID 1131).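 Note: z-score merges 667 nm fluorescence with per-spot signal-to-noise over triplicate slides.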 Conditions: fibrinogen-A647 binding fluorescence, higher = more signal.
The target of experiment [5] is Follistatin (Homo sapiens) (UniProt P19883). In words: follistatin binders on small-molecule microarrays, primary screen, biochemical, small-molecule microarray, 635/667 nm fluorescence (AID 1132). Particulars: FST binding, 635 nm fluorescence, higher = more signal.
Experiment [6] concerns the target Fibroblast growth factor 2 (Homo sapiens) (UniProt P09038). Put plainly: FGF2 binders on small-molecule microarrays, primary screen, biochemical, small-molecule microarray, 635/667 nm fluorescence (AID 1133). Particulars: small-molecule microarray binding, FGF2, fluorescence 635/667; higher = more signal.
Experiment [7] can be described thus: mitochondrial membrane potential change in A549 cells, profiling panel, cell-based, JC-1 fluorescence, basal, 24 h, 100 nL (AID 1138).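 Note: A549 lung adenocarcinoma cells under basal conditions with no added stimulus; test concentration not given here.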 Conditions: higher = more signal.
Another experiment deals with Lefty1. Put plainly: Lefty1 binders on small-molecule microarrays, primary screen, biochemical, small-molecule microarray, 635/667 nm fluorescence (AID 1139). Conditions: small-molecule microarray binding, fluorescence 635/667; higher = more signal.
Experiment [8] has as its system wheat germ agglutinin (Triticum aestivum), Alexa647-labelled. Put plainly: wheat germ agglutinin binders on compound microarrays, profiling panel, artefact control for SMM control-protein annotation, biochemical, small-molecule microarray, 635/667 nm fluorescence (AID 1140).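 Note: score merges 667 nm feature emission with signal to noise over triplicate slides.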 Particulars: WGA-A647 binding, 635 nm fluorescence, higher = more signal.
In experiment [9] the target is Luciferin 4-monooxygenase (Photinus pyralis) (UniProt P08659). Put plainly: firefly luciferase enzyme inhibitors, primary screen, biochemical, luminescence, purified enzyme, 2006 set (AID 1141).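 Note: cell-free assay with purified firefly luciferase at 100 ng per well in PBS; test concentration not given here.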 Particulars: SteadyGlo luminescence, 30 min, higher = more signal, called active from +8 up or from −8 down.
Experiment [10] has as its system Wnt5a (protein binding on small-molecule microarray). Put plainly: Wnt5a binders on small-molecule microarray, primary screen, biophysical, 635/667 nm fluorescence (AID 1142).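 Note: fluorescence read at 667 nm with signal to noise per printed feature.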 Conditions: 635 nm fluorescence, higher = more signal.
Experiment [11] in a line: cell viability in Huh7 cells, primary screen, cytotoxicity control for HCV replication inhibitor project, CellTiter-Glo luminescence, basal, 48 h (AID 1143).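 Note: Huh7 hepatoma cells carrying a hepatitis C replication reporter with no stimulus; test concentration not given here.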 Particulars: Huh7 HCV replicon, higher = more signal, called active from +8 up or from −8 down.
Experiment [12] is described as follows: P. aeruginosa biofilm formation inhibitors, primary screen, PAO1 strain, BacTiter-Glo luminescence, LB-PBS (AID 1144). Conditions: 12 h, higher = more signal.
Experiment [13] is described as follows: CREB reporter modulators without forskolin, primary screen, cell-based, PC12, CRE-LacZ reporter, unstimulated (AID 1145). Particulars: no forskolin, luminescence, 4.5 h, higher = more signal, called active from +8 up or from −8 down.
Experiment [14] is described as follows: CREB reporter modulators under forskolin, primary screen, cell-based, PC12, CRE-LacZ reporter, forskolin-stimulated (AID 1146).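 Note: PC12 cells with 6xCRE LacZ reporter stimulated by forskolin 10 µM; beta-galactosidase reporter signal reflecting CREB driven transcription.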 Conditions: luminescence, 4.5 h, higher = more signal, called active from +8 up or from −8 down.
Experiment [15] has as its target Streptavidin (Streptomyces avidinii) (UniProt P22629). In words: streptavidin binders on small-molecule microarray, primary screen, artefact control for SMM compound annotation, biophysical, 635/667 nm fluorescence (AID 1147).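 Note: signal reflects streptavidin binding to arrayed compounds as a control protein.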 Conditions: streptavidin binding, higher = more signal.
A short description of experiment [16]: small-molecule binders of probe aInhba, primary screen, biochemical, small-molecule microarray, 635/667 nm fluorescence (AID 1148).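 Note: score merges 667nm spot fluorescence with signal-to-noise for antibody binding to printed compounds.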 Particulars: higher = more signal.
In experiment [17] the target is Torsin-1A (Homo sapiens) (UniProt O14656). Put plainly: torsin A binders from cell lysate, primary screen, small-molecule microarray, wild-type, 635/667 nm (AID 1149). Conditions: COS7 hTOR1A-WT lysate, 635 nm fluorescence, higher = more signal.
Experiment [18] shares this target. In words: small-molecule binders of mutant TOR1A in lysate, primary screen, cell lysate, small-molecule microarray, COS7 lysate, 635/667 nm fluorescence (AID 1150).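 Note: score pools 667 nm emission and signal to noise measuring lysate protein binding.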 Particulars: COS7 hTOR1A mutant lysate, 635 nm fluorescence, higher = more signal.
Experiment [19] has as its system Sonic hedgehog protein (Shh). Put plainly: small-molecule binders of Shh protein, primary screen, biochemical, small-molecule microarray, 635/667 nm fluorescence (AID 1151).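 Note: Shh protein binding to compounds spotted on small-molecule microarray slides; score combines spot fluorescence intensity with signal-to-noise across triplicate slides.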 Conditions: small-molecule microarray binding, 635 nm fluorescence; higher = more signal.

Luciferin 4-monooxygenase (Photinus pyralis), sequence (P08659 whole entry, looked up): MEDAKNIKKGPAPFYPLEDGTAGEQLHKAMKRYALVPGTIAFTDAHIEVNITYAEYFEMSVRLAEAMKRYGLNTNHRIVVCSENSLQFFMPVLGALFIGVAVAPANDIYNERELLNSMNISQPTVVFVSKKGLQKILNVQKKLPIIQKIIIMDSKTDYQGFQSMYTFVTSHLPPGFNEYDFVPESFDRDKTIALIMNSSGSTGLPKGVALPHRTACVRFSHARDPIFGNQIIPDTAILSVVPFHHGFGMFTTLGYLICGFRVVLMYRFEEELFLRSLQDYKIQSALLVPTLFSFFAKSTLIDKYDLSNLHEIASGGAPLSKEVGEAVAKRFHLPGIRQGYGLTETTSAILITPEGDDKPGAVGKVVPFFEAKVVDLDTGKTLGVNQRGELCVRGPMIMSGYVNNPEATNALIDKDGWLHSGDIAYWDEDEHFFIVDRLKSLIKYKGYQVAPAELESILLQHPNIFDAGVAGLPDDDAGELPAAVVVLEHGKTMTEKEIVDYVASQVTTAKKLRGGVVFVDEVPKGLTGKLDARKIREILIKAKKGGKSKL
Streptavidin (Streptomyces avidinii), sequence (P22629 whole entry, looked up): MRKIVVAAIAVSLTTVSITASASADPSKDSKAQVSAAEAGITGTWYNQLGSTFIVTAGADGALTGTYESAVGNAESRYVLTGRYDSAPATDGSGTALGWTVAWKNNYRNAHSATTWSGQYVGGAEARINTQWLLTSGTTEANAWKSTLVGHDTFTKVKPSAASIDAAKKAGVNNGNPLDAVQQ
Torsin-1A (Homo sapiens), sequence (O14656 whole entry, looked up): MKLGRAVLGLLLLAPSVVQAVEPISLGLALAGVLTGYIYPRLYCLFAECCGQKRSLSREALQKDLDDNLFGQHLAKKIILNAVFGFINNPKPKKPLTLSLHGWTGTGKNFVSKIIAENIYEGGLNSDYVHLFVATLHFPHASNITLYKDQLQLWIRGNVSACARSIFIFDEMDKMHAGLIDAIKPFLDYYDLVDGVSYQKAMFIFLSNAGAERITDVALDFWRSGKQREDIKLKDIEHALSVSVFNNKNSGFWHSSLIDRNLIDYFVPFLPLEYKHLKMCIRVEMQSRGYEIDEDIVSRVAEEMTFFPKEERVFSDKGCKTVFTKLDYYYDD
Focal adhesion kinase 1 (Homo sapiens), sequence (Q05397 whole entry, looked up): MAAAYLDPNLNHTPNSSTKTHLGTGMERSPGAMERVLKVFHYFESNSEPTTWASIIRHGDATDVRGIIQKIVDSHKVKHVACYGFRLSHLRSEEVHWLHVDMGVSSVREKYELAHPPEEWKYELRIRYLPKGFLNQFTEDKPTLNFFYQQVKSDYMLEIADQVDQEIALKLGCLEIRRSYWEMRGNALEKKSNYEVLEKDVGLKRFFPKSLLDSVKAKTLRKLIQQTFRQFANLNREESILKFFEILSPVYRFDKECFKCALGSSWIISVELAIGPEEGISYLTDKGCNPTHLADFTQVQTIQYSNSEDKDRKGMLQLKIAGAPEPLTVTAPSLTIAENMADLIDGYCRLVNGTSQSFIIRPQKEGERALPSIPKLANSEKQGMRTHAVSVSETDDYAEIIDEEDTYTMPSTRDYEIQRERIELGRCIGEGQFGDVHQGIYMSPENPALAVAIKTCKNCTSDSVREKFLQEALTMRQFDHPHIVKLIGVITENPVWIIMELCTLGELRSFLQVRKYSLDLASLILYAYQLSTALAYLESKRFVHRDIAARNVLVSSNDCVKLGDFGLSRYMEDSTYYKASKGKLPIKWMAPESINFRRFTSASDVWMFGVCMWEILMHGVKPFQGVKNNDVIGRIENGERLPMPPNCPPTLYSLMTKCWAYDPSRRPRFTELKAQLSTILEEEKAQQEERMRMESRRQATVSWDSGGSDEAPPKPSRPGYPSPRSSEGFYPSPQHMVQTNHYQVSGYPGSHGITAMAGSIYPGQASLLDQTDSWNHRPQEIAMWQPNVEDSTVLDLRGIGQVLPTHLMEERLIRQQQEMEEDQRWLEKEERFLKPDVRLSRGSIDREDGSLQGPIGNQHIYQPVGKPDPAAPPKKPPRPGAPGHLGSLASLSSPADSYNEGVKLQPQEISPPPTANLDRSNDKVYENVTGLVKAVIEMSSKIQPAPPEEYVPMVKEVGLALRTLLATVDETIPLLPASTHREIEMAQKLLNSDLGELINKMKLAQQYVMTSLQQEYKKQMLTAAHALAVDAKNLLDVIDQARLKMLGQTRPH
Follistatin (Homo sapiens), sequence (P19883 whole entry, looked up): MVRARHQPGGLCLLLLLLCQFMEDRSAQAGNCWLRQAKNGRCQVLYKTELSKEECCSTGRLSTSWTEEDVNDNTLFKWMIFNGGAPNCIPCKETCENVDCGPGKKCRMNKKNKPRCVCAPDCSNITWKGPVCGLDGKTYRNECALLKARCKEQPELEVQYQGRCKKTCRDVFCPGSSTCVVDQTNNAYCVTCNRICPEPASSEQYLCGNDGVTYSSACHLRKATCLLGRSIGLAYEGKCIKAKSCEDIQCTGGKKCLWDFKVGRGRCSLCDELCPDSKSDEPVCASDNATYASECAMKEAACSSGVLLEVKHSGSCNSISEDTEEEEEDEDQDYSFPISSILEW
Fibroblast growth factor 2 (Homo sapiens), sequence (P09038 whole entry, looked up): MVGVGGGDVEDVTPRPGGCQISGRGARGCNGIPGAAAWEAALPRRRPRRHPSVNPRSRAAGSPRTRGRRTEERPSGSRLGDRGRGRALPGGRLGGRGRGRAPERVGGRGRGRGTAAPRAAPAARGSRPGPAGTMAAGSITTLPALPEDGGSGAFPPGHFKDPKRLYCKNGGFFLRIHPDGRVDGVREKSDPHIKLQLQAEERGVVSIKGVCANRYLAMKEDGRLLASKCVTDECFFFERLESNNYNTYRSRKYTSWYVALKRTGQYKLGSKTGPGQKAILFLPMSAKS

Turning to `COC(=O)[C@@]1(Cc2ccc(OC)cc2)[C@@H]2[C@@H](CC(=O)[C@H]2CC(=O)C(=O)N2CCCC2)CN1C(=O)c1ccccc1`, the composite z-score was 2.96 in experiment [1]; 1.27 in experiment [2]; 0.888 in experiment [3]; 1 in experiment [4]; 0.713 in experiment [5]; -0.256 in experiment [6]. In addition, the composite z-score is -0.265 in the experiment on Lefty1; 1.47 in experiment [8]; 2.07 in experiment [10]; 1.7 in [15]; 1.69 in experiment [16]; 0.774 with Torsin-1A (Homo sapiens) [17]. Moreover, the composite z-score with Torsin-1A (Homo sapiens) [18] was 1.27; in experiment [19] it was -0.566. The z-score in experiment [7] was 0.483; in [9], 0.596 (inactive); in experiment [11] it was -2.82 (inactive); in [12], -0.98 (inactive); in experiment [13], 0.779 (inactive); in experiment [14] it was -0.013 (inactive).
With `C=CCNC(=O)[C@H]1[C@@H]2C(=O)O[C@@H](c3ccccc3)[C@@H](c3ccccc3)N2[C@@H](c2ccc(O)cc2)[C@]12C(=O)Nc1ccc(C#CC3=CCCCC3)cc12`, the composite z-score in [1] is 1.3; in experiment [2], 1.02; in experiment [3] it was 0.0897; in [4] it was 0.531; in experiment [5], 0.886; in experiment [6], 0.355. The composite z-score in the experiment on Lefty1 turned out to be 0.916; in experiment [8], 0.622; in experiment [10] it was 0.121; in experiment [15], 1.18; in [16] it was 0.616; with Torsin-1A (Homo sapiens) [17], 1.75. Further, the composite z-score was 0.462 with Torsin-1A (Homo sapiens) [18] and 2 in [19]. In addition, the z-score is 0.88 in experiment [7]; 0.0736 (inactive) in experiment [9]; -3.15 (inactive) in experiment [11]; -0.0901 (inactive) in experiment [12]; -0.671 (inactive) in experiment [13]; 0.21 (inactive) in experiment [14].
As to `COc1ccc(CCNC(=O)[C@@]2(Sc3ccc(C)cc3)CC(=O)N(Cc3cc(C(F)(F)F)cc(C(F)(F)F)c3)[C@@H]2c2ccc(CO)cc2)cc1`, the composite z-score was -0.588 in [1]; -1.49 in experiment [2]; -0.545 in experiment [3]; -1.07 in [4]; -1.83 in experiment [5]; -2.57 in [6]. The composite z-score with Lefty1 was -1.25; in [8] it was 0.0191; in experiment [10], -0.668; in [15] it was -0.959; in experiment [16] it was -0.127; with Torsin-1A (Homo sapiens) [17], -1.43. The composite z-score is -1.53 with Torsin-1A (Homo sapiens) [18] and -2.14 in experiment [19]. In addition, the z-score in experiment [7] is -0.138; in experiment [9], -0.877 (inactive); in [11], 0.305 (inactive); in experiment [12], 0.731 (inactive); in [13] it was 0.495 (inactive); in [14] it was 0.84 (inactive).
As to `COc1ccc(CCNC(=O)[C@@]2(C)c3ccccc3C(=O)N(Cc3cc(C(F)(F)F)cc(C(F)(F)F)c3)[C@H]2c2ccc(CO)cc2)cc1`, the composite z-score is 0.202 in experiment [1]; 1.07 in experiment [2]; 0.431 in experiment [3]; -0.0796 in [4]; 1.19 in [5]; 0.491 in experiment [6]. For the same molecule, the composite z-score is 0.0292 in the experiment with Lefty1; 0.367 in [8]; 0.024 in experiment [10]; -0.404 in experiment [15]; -0.102 in experiment [16]; 0.602 with Torsin-1A (Homo sapiens) [17]. Further, the composite z-score was 1.52 in the experiment with Torsin-1A (Homo sapiens) [18] and 0.198 in experiment [19]. The z-score in experiment [7] is 0.502; in [9], -0.868 (inactive); in [11], -5.45 (inactive); in experiment [12], 0.603 (inactive); in [13], 1.18 (inactive); in experiment [14], -0.896 (inactive).
In the case of `[N-]=[N+]=NCc1ccccc1[C@H]1OC(c2ccc(OCCCO)cc2)=N[C@@]1(Cc1ccccc1)C(=O)N1CCOCC1`, the composite z-score in experiment [1] stood at 1.44; in [2], 1.26; in [3], 0.46; in experiment [4] it was 0.992; in [5] it was 0.25; in [6], 1.48. For the same molecule, the composite z-score with Lefty1 is -0.155; in [8], 0.723; in experiment [10] it was 0.896; in experiment [15], 1.08; in experiment [16], 0.355; with Torsin-1A (Homo sapiens) [17] it was 1.47. Further, the composite z-score was 1.17 with Torsin-1A (Homo sapiens) [18] and -0.346 in [19]. The z-score in experiment [7] was 0.343; in experiment [9], -0.372 (inactive); in [11], -3.73 (inactive); in [12], -0.78 (inactive); in experiment [13], 2.02 (inactive); in experiment [14] it was -0.227 (inactive).
